Data published in ChEMBL document CHEMBL4513216, “Probing the Open Global Health Chemical Diversity Library for Multistage-Active Starting Points for Next-Generation Antimalarials” (ACS Infect Dis, 2020).
About 8,600 (12%) of roughly 69,000 compounds showed an effect of 50% or more. What follows is part of a selection rich in strong results, with near analogues and random picks from the rest.

test system: Plasmodium berghei; assay: Screen against P. berghei liver stage (PbLuc), transformed with Luciferase, at 10uM; assay type: functional, HepG2; settings: tested at 10 uM

| Structure (SMILES) | INHIBITION [%] |
| --- | --- |
| Cn1cc(N2C[C@@H]3CN(CC4CCOCC4)C[C@@H]3C2=O)cn1 | 68.4 |
| CCCN1CCC2(C1)c1ccccc1S(=O)(=O)N2Cc1ccc(F)cc1 (stereo unspecified) | 23.3 |
| CCc1ccc(S(=O)(=O)Nc2ccncc2)s1 | -6.4 |
| CS(=O)(=O)NCC1CCCN(C(=O)Nc2cccc3ccccc23)C1 (stereo unspecified) | -31.3 |
| CCCc1nc(CN(CC)C(=O)c2ccc(OC)c(OC)c2)no1 | 30.1 |
| CN1CCc2[nH]cnc2C12CCN(C(=O)CCc1cccs1)CC2 | 31.9 |
| NC(=O)C1CN(c2ccc(F)cc2)CCN1 (stereo unspecified) | 25.8 |
| Cc1nc(CNCc2cccnc2Oc2ccc(C)c(F)c2F)c[nH]1 | 75.3 |
| CNc1cc(C2CN(CC(=O)N(C)C)CCO2)nc(C)n1 (stereo unspecified) | 14.7 |
| CNC(=O)NC(=O)CCSc1ccccc1Cl | 41.8 |
| OCc1c(Cl)ncn1-c1ccccc1 | 46.4 |
| COCCNC(=O)CCc1c(C)nn(-c2nc(C)c(C)c(=O)[nH]2)c1C | -8.69 |
| O=C(Cc1cn2ccccc2n1)N1CCCC(n2cccn2)C1 (stereo unspecified) | 21.5 |
| Nc1nccnc1CC1CCCN(Cc2c[nH]c3ccccc23)C1 (stereo unspecified) | 24.8 |
| O=c1cc(Cn2cncn2)nc2n1CCCN(Cc1ccsc1)C2 | 12.7 |
| Cc1ccc(CS(=O)(=O)N2CC[C@H]3[C@H]2CC(=O)N3C)cc1 | 15.4 |
| NCC1Cn2nnc(-c3cccc(F)c3)c2CO1 (stereo unspecified) | 6.8 |
| COc1ccc(C(=O)N(c2ccc(OC)c(F)c2)C(C)C)cn1 | 75.2 |
| O=C1COC2(CCN(C(=O)c3ccoc3)CC2)CN1Cc1cccnc1 | 0.112 |
| CCOC(=O)C1CC2(CCCC2)N2CCC(=O)N12 (stereo unspecified) | 0.284 |
| CC(C)CC(O)C1CCN(C(=O)c2coc(CN3CCOCC3)c2)CC1 (stereo unspecified) | 16.7 |
| CC(C)CN1CCC(NCCNc2cccnc2)CC1 | 52.7 |
| OC1(CN2CCCC2)COCCN(c2nnc(-c3ccccc3)s2)C1 (stereo unspecified) | 26.6 |
| Cc1ccoc1C(=O)N1Cc2c(Cn3ccnc3)nn(C)c2C1 | 39.2 |
| Cc1cc(CNc2ccnn2CC(C)C)ccc1-n1cncn1 | 89.7 |
| CCN(Cc1cccc2c1OCO2)C(=O)NCc1ccccn1 | -27.8 |

| Structure (SMILES) | INHIBITION [%] |
| --- | --- |
| CCCn1ncc(CN(Cc2ccsc2)Cc2ccco2)c1C | 13 |
| CCCN(CC(=O)N1CCNCC1)C(=O)c1cccc(Cl)c1 | 13.5 |
| CNc1cncc(C2CCCN2C(=O)CCn2ccnc2C(C)C)n1 (stereo unspecified) | 21.685 |
| COc1cc(N2CCCC(c3nccn3Cc3ccncc3)C2)ncn1 (stereo unspecified) | 54.7 |
| Cc1ccc2c(c1)SCC(=O)N2Cc1noc(C2CCCO2)n1 (stereo unspecified) | 14.9 |
| CC(=O)N1CCC2(CC1)CNc1c(F)cccc12 | 29.5 |
| COCCN1CCC(C(=O)c2cc(F)ccc2F)CC1 | 5.03 |
| O=C(c1ccncc1)N1CCOC2(COCCN(c3cncnc3)C2)C1 (stereo unspecified) | 37.8 |
| c1ccc2c(Cc3nnc([C@H]4CCN(C5CCOCC5)C4)o3)c[nH]c2c1 | 56.1 |
| OCCCNC1CCc2cc3c(cc21)OCCO3 (stereo unspecified) | -56.6 |
| Cc1cc(=O)n(CCNC(=O)c2ccccc2Cl)cn1 | -62.1 |
| O=C(NC1CCC1)c1cccc(S(=O)(=O)NCc2nc(C3CC3)no2)c1 | -9.2 |
| Cc1cc(-c2cnc(N3CCOCC3)nc2-c2cccnc2C)on1 | -2.11 |
| O=C(C1CCOC1)N1CCN(CCn2cccn2)c2ncccc2C1 (stereo unspecified) | 11.3 |
| Cc1cc2ccccc2n1CC(=O)NC(C)C(=O)N1CCOCC1 (stereo unspecified) | -7.83 |
| COc1ccc(CNC(=O)Nc2ccc(=O)n(C)c2)cc1 | 29 |
| N[C@@H]1CC[C@@H](Nc2nccc(CCC(F)(F)F)n2)C1 | 7.4 |
| CN1CCC2(CC1)C(=O)N(c1cccnc1)c1ccc(F)cc12 | -45.8 |
| Cc1cc(C(=O)N2CCc3nc4sc(C)cc4c(=O)n3CC2)on1 | 53.2 |
| CC(NC(=O)NCc1cccc(F)c1)(C(=O)O)c1ccco1 (stereo unspecified) | 4.52 |
| NC(=O)CN1CCN(C(=O)c2cc(Cl)cc3cccnc23)CC1 | 13.4 |
| NC(=O)CN(C(=O)c1cccc(C(F)(F)F)c1)C1CCCC1 | -52.4 |
| CN1CCC(Cc2cncc(-c3ccccc3C(=O)O)n2)C1 (stereo unspecified) | 56 |
| COC(=O)CCNC(=O)c1cnc(Cc2ccc(F)cc2)s1 | 18.3 |
| CCC(CO)NC(=O)c1ccc2ccc(N(C)CC3CC3)n2c1 (stereo unspecified) | -24.3 |
| Cc1cnc(NC(=O)c2csc(NCC(C)C)n2)s1 | 83.8 |

| Structure (SMILES) | INHIBITION [%] |
| --- | --- |
| CC(=O)c1ccn(CC(=O)Nc2nn(CC3CC3)c3ccccc23)n1 | 71.9 |
| COc1ccc(CN2C[C@H]3CC[C@@H](C2)N(S(=O)(=O)C2CC2)C3)cc1 | 4.52 |
| Cc1cc(C(=O)N2CCc3nnc(N(C)C)cc3C2)c(C)n1C1CC1 | 19.4 |
| O=C(CCc1ccco1)N1CCc2[nH]nc(COc3ccccc3)c2C1 | 32.7 |
| Cc1ccc(C(=O)NC2CCOc3ccccc32)cc1S(C)(=O)=O (stereo unspecified) | 16.2 |
| CCc1nnc2n1CCN(Cc1ncc(-c3ccccc3)o1)C2 | 9.665 |
| N#Cc1cccnc1OC1CCN(S(=O)(=O)c2c(F)cccc2F)CC1 | 54.6 |
| Cc1ccc(CN(CCCN(C)C)Cc2cnc(N(C)C)nc2)o1 | 15.395 |
| CN1CCc2nc(C3CCCN(S(=O)(=O)N4CCCC4)C3)ncc2C1 (stereo unspecified) | 23.325 |
| Cc1cc(-c2cnc(NC3CCCCC3)nc2-c2ccco2)on1 | 60.5 |
| Cc1nc(NCc2noc(C3CCCO3)n2)c2ccsc2n1 (stereo unspecified) | 73.2 |
| Cc1cc(CN2CCCC2c2c(C)nn(C)c2Cl)on1 (stereo unspecified) | 47 |
| O=C(NCCCn1cccn1)N1CCCC1c1ccsc1 (stereo unspecified) | 28.6 |
| Cc1cccc(NC2CCN(C(=O)Nc3cc(F)cc(F)c3)CC2)n1 | 90 |
| OCCn1nccc1C1CCN(Cc2nc(C3CC3)no2)CC1 | 33.7 |
| Cc1[nH]c(=O)[nH]c(=O)c1CN1CCCC(CCc2ccc(F)c(F)c2)C1 (stereo unspecified) | 4.48 |
| Cc1cc(N2CCC(N(C)C(=O)c3sccc3C)CC2)nc(C)n1 | 68.6 |
| COc1c(CNCc2ccc(C(=O)NC3CC3)cc2)c(C)nn1C | 13.5 |
| CC1CN(CC(=O)NCc2ccccn2)CCN1Cc1nccn1C (stereo unspecified) | -20.19 |
| COCCO[C@@H]1CCN(c2cc(OC)ncn2)[C@H]1Cc1cnn(C)c1 | 14.6 |
| CCSc1cncc(N2CCC(C(=O)NC(C)C(C)C)CC2)n1 (stereo unspecified) | -26.2 |
| Cn1ncc2c1CN(Cc1ccccc1F)CC2COCC1CC1 (stereo unspecified) | 49.3 |
| COc1ccc(NC(=O)c2ccco2)c(N2CCN(C(C)=O)CC2)n1 | 44 |
| CCc1ccc(C(=O)N2CC[C@](C)(O)C(C)(C)C2)[nH]1 | -10.6 |
| Cc1cccc(CN2C[C@@H]3CN(C(=O)NC(C)C)C[C@@H]3C2=O)n1 | -31.9 |
| O=C(c1ccco1)N1CCOCC2(C1)CN(c1ccccn1)C(=O)CO2 (stereo unspecified) | 22.4 |

| Structure (SMILES) | INHIBITION [%] |
| --- | --- |
| CCC(=O)N1CCC2(COCc3cnc(NCc4ccco4)nc32)C1 (stereo unspecified) | 6.55 |
| O=c1[nH]c2c(c(=O)n1C1CCCCC1)CCC2Nc1ccccn1 (stereo unspecified) | 24.2 |
| O=C(c1ccc(Cl)cc1)N1CCC(N2CCCNC2=O)CC1 | 40.8 |
| O=c1ccc2c(n1CCN1CCCC1)CCN(c1ncccn1)CC2 | 29.5 |
| CCO[C@H]1CC[C@H]2[C@@H]1OCCN2C(=O)COc1ccccc1 | 62 |
| CC(C)CN1CCC2(Cc3ccccc3NC2=O)C1 (stereo unspecified) | 58.7 |
| CC(C)(C)NC(=O)C1CCCCN1Cc1nccn1CC(F)(F)F (stereo unspecified) | 46.6 |
| O=C(C1CCCC1)N1CC2(CCCN(C3COC3)C2)Cc2ccccc21 (stereo unspecified) | -0.621 |
| CC(C)(C)c1ncc(CNCC2CCCn3ccnc32)s1 (stereo unspecified) | -7.66 |
| CC(C)CNC(=O)c1ccc2c(c1)nc1n2CCN(Cc2ccco2)C1 | 18.4 |
| CCOCc1cccc(S(=O)(=O)Nc2ccn(CC)n2)c1 | 18.4 |
| COCCN1C2(CCN(C(=O)c3cccs3)C2)c2ccccc2S1(=O)=O (stereo unspecified) | 8.03 |
| Cc1cc(OCC(=O)NS(=O)(=O)c2cccnc2)ccc1Cl | 38.5 |
| O=C(c1cc(C2CC2)on1)N1C[C@@H]2COC[C@]2(COc2cccnc2)C1 | 72 |
| C[C@@H]1CN(CC(C)(C)N2CCOCC2)CC[C@@]1(O)C1CCOCC1 | 27.7 |
| CN(C)C(=O)c1ccc(NCCNc2ccc3ccccc3n2)nc1 | 8.13 |
| Cc1cc(-c2nccs2)nc(C2CCN(Cc3ccc(F)cc3)CC2)n1 | 52.7 |
| Cc1ccc(NC(=O)N(CCO)Cc2ccsc2)cc1 | -71.5 |
| OCC1CCCN1c1cc(NCc2cccnc2)ncn1 (stereo unspecified) | -7.35 |
| CC(=O)N1CCC(C(=O)N2CCCC(Cc3cccc(C)n3)C2)CC1 (stereo unspecified) | -18.9 |
| O=C(CCc1ccc(Br)cc1)NCCc1nnc[nH]1 | -7.12 |
| COc1ccc(CC(=O)N2CCC[C@@H](N)[C@@H]2c2ccccc2F)cc1 | 44.8 |
| Cn1cnc(S(=O)(=O)N2C[C@H](OCC3CC3)[C@H]3OCCC[C@H]32)c1 | 40.8 |
